# PubChem BioAssay (Tox21)
# Results filed as inconclusive are left out. Active and inactive are the calls of the source. Calls follow the shape of the dose curve; as a rule, active = well fitted inhibition curve with a large enough effect in the signal ratio in the repeat runs (not every such curve was filed as active); inconclusive = weak or mixed curves, or effect the other way; inactive = no such curve, though single readings can be large or run the other way; the % refers to the signal ratio.
# Molecular target: Peroxisome proliferator-activated receptor delta (Homo sapiens) (UniProt Q03181)
# Test: qHTS assay to identify small molecule antagonists of the peroxisome proliferator-activated receptor delta (PPARd) signaling pathway (AID 743215);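 also: cells stimulated with agonist L165041 at 300 nM final during compound exposure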
# Details: HEK293H PPARd-UAS-bla, beta-lactamase FRET ratio, antagonist, 17 h; series mostly up to 62 µM
# From the text: U.S. Tox21 Program National Center for Advancing Translational Sciences [NCATS] NIH Chemical Genomics Center [NCGC] U.S. Environmental Protection Agency [EPA] National Institutes of Environmental Health Sciences [NIEHS] National Toxicology Program [NTP] U.S. Food and Drug Administration [FDA] Tox21 Assay Overview: The peroxisome proliferator-activated receptors (PPARs) are lipid-activated transcription factors of the nuclear receptor superfamily with three distinct subtypes namely PPAR alpha, PPAR delta (PPARd) and PPAR gamma. All these subtypes heterodimerizes with Retinoid X receptor (RXR) and have different physiological functions. […] To identify the compounds that inhibit PPAR-delta signaling, GeneBLAzer PPAR delta UAS-bla HEK293H cell line (Invitrogen, Carlsbad, CA, USA) containing a beta-lactamase reporter gene under the control of an Upstream Activator Sequence (UAS) was used to screen the Tox21 compound library.
# Tox21 Assay Protocol Summary: PPARd-bla cells were dispensed at 3000 cells/5uL/well in 1536-well black wall/clear bottom plates using a Multidrop Combi (Thermo Fisher Scientific, Waltham, MA) dispenser. After the assay plates were incubated at 37 C and 5% CO2 for 5 h, 23 nL of compounds dissolved in DMSO, positive controls or DMSO only was transferred to the assay plate by a Pintool station (Kalypsys, San Diego, CA), followed by addition of 1ul L165041 (300 nM, final concentration in the wells). The assay plates were incubated at 37 C for 17 h, and then 1 uL of LiveBLAzerTM B/G FRET substrate was added using a Bioraptr Flying Reagent Dispenser (FRD) workstation (Beckman Coulter, Indianapolis, IN, USA). The assay plates were incubated at room temperature for 2 h and fluorescence intensity was measured by an Envision plate reader (PerkinElmer, Shelton, CT).
# Peroxisome proliferator-activated receptor delta (Homo sapiens), sequence (Q03181 whole entry, looked up): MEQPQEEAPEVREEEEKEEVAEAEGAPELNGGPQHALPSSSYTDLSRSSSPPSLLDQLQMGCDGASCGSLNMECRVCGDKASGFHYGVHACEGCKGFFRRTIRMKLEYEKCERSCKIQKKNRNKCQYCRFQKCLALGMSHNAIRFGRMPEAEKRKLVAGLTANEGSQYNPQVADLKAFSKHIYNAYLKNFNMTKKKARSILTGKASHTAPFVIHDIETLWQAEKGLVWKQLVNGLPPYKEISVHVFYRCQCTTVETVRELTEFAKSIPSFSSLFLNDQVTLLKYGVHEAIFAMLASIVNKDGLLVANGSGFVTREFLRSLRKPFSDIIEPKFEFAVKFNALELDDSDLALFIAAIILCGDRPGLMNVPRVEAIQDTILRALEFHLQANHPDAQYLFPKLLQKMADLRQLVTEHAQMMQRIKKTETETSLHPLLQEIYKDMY
row,SMILES,outcome
1,O=c1[nH][nH]c2ccccc12,inactive
2,CCC(C)CCCC(C)(C)O (stereo not given),inactive
3,CC1(C)C(=O)NC(=O)N1CO,inactive
4,Cc1ccccc1CCO,inactive
5,CC(=O)Nc1cccc(N)c1,inactive
6,Clc1cccc(C(c2ccc3nc[nH]c3c2)n2ccnc2)c1 (stereo not given),inactive
7,NC(=O)c1cc[n+](CC2=C(C(=O)[O-])N3C(=O)[C@@H](NC(=O)Cc4cccs4)[C@H]3SC2)cc1,inactive
8,Oc1ccc(Oc2ccccc2)cc1,inactive
9,CC1(C)CC(=O)CC(C)(C)N1,inactive
10,CCC(=O)O[C@@H]1C[C@H]2CC[C@]1(C)C2(C)C,inactive
11,CC(C)Cc1nccs1,inactive
12,N#Cc1ccc(CC(=O)c2cccc(C(F)(F)F)c2)cc1,inactive
13,CCC[Si](OC)(OC)OC,inactive
14,Cc1cc(C)c(C)c(O)c1,inactive
15,CC(C)(O)C(=O)O,inactive
16,O=Cc1ccc([N+](=O)[O-])cc1,inactive
17,CC(Cc1ccccc1)(NC(=O)CN)c1ccccc1 (stereo not given),inactive
18,C[C@@H](O)[C@H]1C(=O)N2C(C(=O)O)=C(S[C@@H]3CN[C@H](CNS(N)(=O)=O)C3)[C@H](C)[C@H]12,inactive
19,CCCCCO,inactive
20,Oc1ccc(CCNCCCCCCNCCc2ccccc2)cc1O,inactive

row,SMILES,outcome
1,O=C1C=CCCC1,inactive
2,CC(C)(C)c1ccc(CCC=O)cc1,inactive
3,CCOc1ccc2c(c1)C(C)CC(C)(C)N2 (stereo not given),inactive
4,CCCc1ccc(OC)cc1,inactive
5,O=C(c1ccco1)N1CCNCC1,inactive
6,N#CCCCC(C#N)CCC#N (stereo not given),inactive
7,Clc1cc(Cl)c2c(c1)N=C1CCCCCN1C2,inactive
8,O=C(O)c1ccccc1-n1cc(C(=O)O)c(=O)c2cc(Nc3c(F)cc(F)cc3Cl)c(Cl)cc21,inactive
9,CCc1ccc(C(=O)C(C)CN2CCCCC2)cc1 (stereo not given),inactive
10,CC(C)(C)NCC(O)COc1ccc(NC(=O)NC2CCCCC2)cc1 (stereo not given),inactive
11,O=C1c2ccccc2C(=O)C1c1ccc2cc(S(=O)(=O)O)cc(S(=O)(=O)O)c2n1,inactive
12,O=[N+]([O-])c1ccc(Cl)cc1Cl,inactive
13,CCc1c(C)[nH]c2c1C(=O)C(CN1CCOCC1)CC2 (stereo not given),inactive
14,CCCc1nc(C)c2c(=O)[nH]c(-c3cc(S(=O)(=O)N4CCN(CC)CC4)ccc3OCC)nn12,inactive
15,O=C(OC1C[C@H]2CC[C@@H](C1)[N+]21CCCC1)C(O)(c1ccccc1)c1ccccc1 (stereo not given in full),inactive
16,OCCOc1cccc(OCCO)c1,inactive
17,NC(=O)c1ccccc1C(N)=O,inactive
18,CCCCC(CC)COCCC#N (stereo not given),inactive
19,Cc1cc(C)n(CO)n1,inactive
20,CCOc1ccccc1O,inactive
